# Results from PMC5540273 (PLoS ONE, 2017).
# What was measured:
# Conditions in all cases: concentration: 1 μM, replicates: in singlicate; n = 1
# [1] = system: BRSK2
# [2] = system: BTK
# [3] = system: BUB1
# [4] = system: CAMK1B
# [5] = system: CAMK1D
# [6] = system: CAMK1G
# [7] = system: CAMK1
# [8] = system: CAMK2A
# [9] = system: CAMK2B
# [10] = system: CAMK2D
# 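Note: KINOMEscan kinase panel screen.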
Structure (SMILES),%Inh [1] [%],%Inh [2] [%],%Inh [3] [%],%Inh [4] [%],%Inh [5] [%],%Inh [6] [%],%Inh [7] [%],%Inh [8] [%],%Inh [9] [%],%Inh [10] [%]
COc1cc(Nc2nccc(N3CCC(NC(=O)C4COc5ccccc5O4)C3)n2)cc(OC)c1OC (stereo not shown) [GSK1379761],0,53,53,25,8,8,21,8,0,9
CCC(=O)c1c(-c2ccccc2)c2cc(Cl)ccc2c(=O)n1Cc1cc(S(C)(=O)=O)n(CCC(C)(C)O)n1,0,23,14,0,0,33,7,15,0,24
CCC(=O)c1c(-c2ccccc2)c2cc(Cl)ccc2c(=O)n1Cc1cc(S(C)(=O)=O)n(CC(N)=O)n1,0,0,0,0,21,0,3,0,0,0
COc1cc(Nc2nccc(N3CCC(NC(=O)C(C)c4ccc(Cl)cc4)C3)n2)cc(OC)c1OC (stereo not shown) [GSK1379757],0,0,48,0,9,0,22,0,0,0
Cn1c(=O)c(F)c(Nc2ccc(I)cc2F)c2c(=O)n(OC[C@H](O)CO)cnc21,15,0,0,0,8,0,0,4,12,9
CCS(=O)(=O)c1ccc(OC)c(Nc2ncc(-c3ccc(F)cc3)o2)c1.Cl [GW591947],0,0,8,0,3,4,0,0,0,12
Nc1ncnc2c1ncn2-c1cccc2ccccc12 [SKF-97184],22,0,37,27,10,8,20,0,0,0
Cc1c(Cn2c(C)nn3c(=O)cc(N4CCO[C@H](C)C4)nc23)cccc1C(F)(F)F [GSK2373690],0,0,0,0,7,0,7,0,0,0
OCCCNc1nccc(-c2c(-c3cccc(C(F)(F)F)c3)nn3cc(C(F)(F)F)ccc23)n1 [GW630813],0,0,42,0,14,1,11,0,0,22
COc1cccc(C2=C(N(C)c3ccccc3)C(=O)NC2=O)c1 [SB-334865],0,0,53,8,12,0,4,0,0,17
Cc1ccc(Oc2ccc(Nc3ncnc4cc[nH]c34)cc2C)cn1,19,19,0,0,34,0,16,0,0,0
COc1ccc(CNC(=O)NC2CCN(c3ccnc(Nc4ccc(F)cc4)n3)C2)cc1 (stereo not shown) [GSK1379706],3,18,50,0,4,8,5,0,0,18
Cc1cc(Nc2nc(-c3cccc(C)n3)nc3ccccc23)ccn1 [GW872411],13,0,0,0,0,0,0,0,0,0
O=C(Nc1n[nH]c2nc(-c3ccccc3)c(Cl)cc12)C1CC1 [SB-734909],51,0,0,0,0,0,0,0,0,0
COC(=O)c1c(-c2ccccc2)c2cc(Br)ccc2c(=O)n1Cc1ccc(S(C)(=O)=O)cc1,0,47,15,0,26,21,42,21,6,18
COc1cc2ncn(-c3cc(OCCCc4ccccc4)c(C(N)=O)s3)c2cc1OC [GSK205189],3,0,20,0,16,24,14,0,0,16
Nc1n[nH]c2ncc(-c3ccccc3)cc12 [SB-517081],0,0,34,58,40,17,18,0,0,11
COc1cc2ncn(-c3cc(OCc4ccc(S(C)(=O)=O)cc4)c(C(N)=O)s3)c2cc1OC [GW869979],0,0,28,0,0,0,0,3,6,0
COc1cc2ncn(-c3cc(OCc4ccncc4)c(C(N)=O)s3)c2cc1OC [GSK336313],0,0,4,24,25,47,24,0,0,37
Cc1nc(N(C)[C@H]2CN(C(=O)CC#N)CC[C@H]2C)c2cc[nH]c2n1,0,0,0,0,15,1,22,0,5,0
O=C(Nc1n[nH]c2cc(-c3ccccc3F)ccc12)C1CC1 [SB-733371],0,0,0,0,0,0,0,2,0,0
FC(F)(F)c1ccc(-c2ncn(CCCN3CCOCC3)c2-c2ccncc2)cc1 [SB-217780],7,0,0,35,23,3,0,0,0,3
COc1cccc(-n2cnc3c(N)ncnc32)c1 [SKF-97416],6,0,57,20,11,0,16,0,0,12
CCC(=O)c1c(-c2ccccc2)c2cc(Cl)ccc2c(=O)n1Cc1ccc(C(=O)O)cc1,0,0,0,0,0,0,0,0,0,0

Structure (SMILES),%Inh [1] [%],%Inh [2] [%],%Inh [3] [%],%Inh [4] [%],%Inh [5] [%],%Inh [6] [%],%Inh [7] [%],%Inh [8] [%],%Inh [9] [%],%Inh [10] [%]
CN(C)c1cc(-c2ccc3c(N)n[nH]c3c2)nc(N)n1 [GSK2219329],0,0,24,0,9,0,4,0,0,0
CCC(=O)c1c(-c2ccccc2)c2cc(Cl)ccc2c(=O)n1Cc1cc(S(C)(=O)=O)n(CC(F)F)n1,0,0,4,0,0,1,0,2,0,0
COc1cccc(C2=C(Nc3cccc(C(=O)O)c3)C(=O)NC2=O)c1 [SB-390770],17,0,8,30,0,33,3,22,33,0
COc1ccc(-c2cc3c(C)nc(N)nc3n([C@H]3CC[C@H](O)CC3)c2=O)cn1,0,0,0,0,0,0,0,0,0,0
Cc1ccc(-c2ccc3c(ccc4sc5c(c43)NC[C@@H](C)N=C5N(C)C)n2)cn1,0,0,0,0,0,0,0,0,0,0
CCC(=O)c1c(-c2ccccc2)c2cc(Cl)ccc2c(=O)n1Cc1cc(C(=O)NC2CC2)n(C)n1,0,15,6,0,12,0,20,0,0,0
COc1cc2nccc(Nc3ccc(OCc4ccc(NC(C)=O)cc4)cc3)c2cc1OC.Cl [GW440135],0,0,46,31,8,0,5,0,0,4
COc1cc2nccc(Nc3cccc(Oc4ccccc4)c3)c2cc1OC.Cl [GW284543],1,24,38,28,0,0,2,0,0,6
Nc1n[nH]c2nnc(-c3ccccc3)c(-c3ccccc3)c12 [GW554060],0,2,60,5,0,4,3,0,0,0
O=c1cc(N2CCOCC2)nc2n(Cc3ccc(F)c(Cl)c3)ccn12 [GSK2297099],0,0,0,32,9,11,17,0,0,23
Nc1nccc2scc(-c3ccc4c(c3)CCN4C(=O)Cc3ccccc3)c12 [GSK2576924],0,0,0,33,10,0,9,10,2,4
Cl.NS(=O)(=O)c1cccc(Nc2cc(-c3ccc(F)cc3)n[nH]2)c1 [GW824645],0,0,36,0,0,0,0,0,0,0
COc1cc(Nc2ccnc3ccc(C(F)(F)F)cc23)cc(OC)c1OC [GW577382],10,35,23,38,14,1,17,0,0,5
Cc1nnc(-c2ccc(C)c(-c3ccc(C(=O)O)cc3)c2)o1 [GW608005],8,0,17,8,4,0,2,0,0,0
O=C(Nc1n[nH]c2nc(-c3ccccc3)c(Br)cc12)C1CC1 [SB-708998],32,0,11,26,4,0,4,0,0,4
CCn1c(-c2ccoc2)nc2cnccc21 [SB-733887],0,0,59,0,8,0,2,0,0,0
COc1ccc(Nc2nccc(N3CCC(NS(=O)(=O)c4ccc(NC(C)=O)cc4)C3)n2)cc1 (stereo not shown) [GSK1379729],0,26,37,31,19,0,18,0,0,0
CCS(=O)c1ccc(-c2coc3ccc(-c4nnc(C)o4)cc23)cc1 (stereo not shown),11,18,0,5,23,2,20,0,3,0
COc1ccc(-n2cnc3c(N)ncnc32)cc1 [SKF-97236],14,8,4,25,10,0,5,0,0,0
O=C1NC(=O)C(c2ccccc2)=C1Nc1cccc(O)c1 [SB-390534],0,0,0,0,0,0,0,17,0,62
CN1C(=O)C(Nc2ccccc2)=C(c2ccccc2)C1=O [SB-300079],0,0,32,0,0,0,0,0,0,0
Cc1nn2c(=O)cc(N3CCOCC3)nc2n1Cc1cccc(Cl)c1Cl [GSK2342769],0,0,12,28,8,8,9,0,0,1
Cc1nnc(-c2ccc3ncn(-c4ccc(S(C)=O)cc4)c3c2)o1 (stereo not shown),0,0,0,13,0,2,11,0,0,4
COc1ccc(-c2coc3ccc(-c4nnc(SCc5cccc(C#N)c5)o4)cc23)cc1,10,0,0,6,23,8,26,0,0,7

Structure (SMILES),%Inh [1] [%],%Inh [2] [%],%Inh [3] [%],%Inh [4] [%],%Inh [5] [%],%Inh [6] [%],%Inh [7] [%],%Inh [8] [%],%Inh [9] [%],%Inh [10] [%]
Cc1cccc(-c2nc(Nc3ccc4c(cnn4C)c3)c3ccccc3n2)n1 [GW876731],2,0,34,0,0,0,10,0,8,2
Cl.c1ccc(Cn2cnc3cc(Nc4ncnc5ccccc45)ccc32)cc1 [GW272142],0,0,38,31,0,0,0,0,0,15
CCc1nc(-c2cccc(C)c2)c(-c2ccncc2)s1,0,0,35,9,23,0,8,0,0,0
CCCNC(=O)Nc1ccc(Oc2ncnc3ccn(C)c23)cc1,8,0,0,0,0,19,13,0,1,11
CCn1c(-c2nonc2N)nc2ccccc21 [SB-693162/GW549034],4,29,0,8,20,0,17,5,0,0
Nc1nc(N)c2nc(-c3ccccc3)[nH]c2n1 [SKF-12778],0,0,23,18,0,0,0,0,0,0
Cc1cccc(-c2cc(-c3c[nH]nc3-c3ccccn3)ccn2)c1 [GW679395],0,0,28,5,10,0,7,0,0,5
Nc1ncnc2c1ncn2-c1ccc(Cl)cc1 [AH2635],9,0,25,3,4,0,5,0,0,0
O=C(NCCNc1ccnc(Nc2ccc(F)cc2)n1)Nc1ccc2c(c1)OCO2 [GSK1379882],0,0,18,0,9,0,20,0,0,4
COC(=O)c1c(-c2ccccc2)c2cc(Br)ccc2c(=O)n1Cc1ccc(NC(=O)CCC(=O)O)cc1,0,38,20,38,12,9,12,0,0,3
COC(=O)c1c(-c2ccccc2)c2cc(C)ccc2c(=O)n1Cc1ccccc1,0,0,0,0,19,12,21,0,0,0
CC(C)(C)c1ccc(C(=O)Nc2cn3cc(-c4ccccc4)ccc3n2)cc1,0,0,0,6,0,0,0,0,0,0
Fc1cccc(CSc2nnc(-c3ccc4c(c3)CCO4)o2)c1,0,33,25,0,0,2,6,16,24,0
CCCC(=O)Nc1n[nH]c2ncc(-c3cccc4ccccc34)cc12 [SB-642057],0,0,35,7,14,11,0,0,0,14
O=C(NCc1cccs1)c1cc(C(=O)c2c(Cl)cccc2Cl)c[nH]1 [GW823670],0,0,0,0,0,0,0,0,0,0
COc1cc2ncn(-c3cc(OCc4ccncc4Br)c(C(N)=O)s3)c2cc1OC [GW854278],20,0,0,0,0,7,0,37,46,17
COc1ccc(-c2cc3c(C)nc(N)nc3n([C@H]3CC[C@H](OCCO)CC3)c2=O)cn1,0,0,0,7,0,0,0,0,0,0
Nc1nc(-c2ccccc2F)c(-c2ccnc3ccccc23)s1 [GW560459],4,0,61,0,0,0,6,0,0,0
COc1cc(OC)cc(-c2cc3cnc(N)nc3nc2NC(=O)NC(C)(C)C)c1,6,0,0,0,0,0,0,0,0,4
CCc1ccc(-c2ccc3c(c2)-c2nn(C)cc2S(=O)(=O)N3C)cc1,11,13,0,0,5,16,2,9,19,25
O=C(Nc1ccc2c(c1)OCO2)NC1CCN(c2ccnc(NCc3ccc(F)cc3)n2)CC1 [GSK1379859],0,0,7,0,16,0,16,0,0,7
Nc1ncnc2c1ncn2-c1cccc(F)c1 [SKF-97560],5,22,39,0,0,0,0,0,3,0
